This is a sample that favours compounds with a hit; in the whole collection about 15% have one here.
VP16 counter: inhibits Gal4-VP16 luciferase reporter, ROR gamma counter-screen | Drosophila S2 Gal4-VP16 UAS-luciferase, luminescence, 20 h | Potency, µM (doses to about 53.6 µM), inactives show top-dose activity, negative = inhibition, most hits filed as inhibitors | 310,000 tested, 3.5% active | AID 2546;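 also: Gal4-VP16 expression switched on by copper sulfate through the metallothionein promoter; nearly all actives have a fitted effect of over 50% in size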
DT40 TDP1 no CPT: qHTS for Inhibitors of human tyrosyl-DNA phosphodiesterase 1 (TDP1): qHTS in cells in absence of CPT. DT40 Tdp1-/- hTDP1 cells, no CPT, ATP luminescence, 48 h. Potency, µM (titrated, usually from 46.2 µM), for the others: top-dose activity change, negative = growth inhibition, hits mostly inhibitors. 420,000 tested, 15% active. AID 686978, 2013; also: nearly all actives have a fitted effect of over 55% in size
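Camptothecin absent (DMSO only). Human TDP1-complemented DT40 knockout cells, 400 cells/well, 37 °C for minimum 48 hr; ATP measured via CellTiter-Glo, 30 min dark incubation, luminescence.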
RORgamma inh: blocks mouse ROR gamma transcriptional activity | P51450 | Drosophila S2 Gal4-RORgamma UAS-luciferase reporter, 20 h | Potency, µM (series often up to 53.6 µM), for the others: top-dose activity change, negative = inhibition, most hits filed as inhibitors | 310,000 tested, 5.4% active | AID 2551; also: nearly all actives have a fitted effect of over 60% in size
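Drosophila S2 cells stably expressing Gal4-DBD/mouse RORγ fusion under metallothionein promoter plus UAS-luciferase; compound 1 h, then 700 uM CuSO4 induction for 20 h at ambient temperature; inhibition read as reduced luminescence.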
ALOX12 inh: ALOX12 (human) lipoxygenase inhibition. AID 1671190. 580,000 tested, 1.1% active. Potency, µM (titrated, usually from 108 µM), for inactives: top-dose activity change, negative = inhibition, usual class: inhibitors. purified 12hLO, xylenol orange hydroperoxide absorbance. P18054
Target sequence (P18054 whole entry, looked up): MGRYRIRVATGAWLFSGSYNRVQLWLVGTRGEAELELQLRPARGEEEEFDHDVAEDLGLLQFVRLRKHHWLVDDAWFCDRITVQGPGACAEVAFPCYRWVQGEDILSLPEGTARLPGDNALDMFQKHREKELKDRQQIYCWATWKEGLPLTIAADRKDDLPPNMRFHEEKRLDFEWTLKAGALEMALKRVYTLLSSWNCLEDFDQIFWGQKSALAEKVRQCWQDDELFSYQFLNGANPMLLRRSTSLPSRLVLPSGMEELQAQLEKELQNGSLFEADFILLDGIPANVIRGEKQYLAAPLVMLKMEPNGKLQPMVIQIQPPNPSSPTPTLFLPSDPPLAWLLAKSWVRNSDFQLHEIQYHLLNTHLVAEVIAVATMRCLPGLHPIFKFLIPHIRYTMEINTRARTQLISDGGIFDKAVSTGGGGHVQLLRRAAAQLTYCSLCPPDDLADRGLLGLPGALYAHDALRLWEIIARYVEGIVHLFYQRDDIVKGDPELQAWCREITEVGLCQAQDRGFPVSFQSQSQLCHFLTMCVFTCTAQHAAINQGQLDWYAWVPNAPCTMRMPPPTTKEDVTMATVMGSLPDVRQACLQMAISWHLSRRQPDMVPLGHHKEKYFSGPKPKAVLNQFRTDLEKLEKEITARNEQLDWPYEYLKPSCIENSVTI
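Purified human 12hLO (150 nM final) in 25 mM Hepes, 0.01% Triton X-100, pH 7.0 was preincubated 15 min at room temperature with compound. Then 40 uM arachidonic acid was added, 30 min. Hydroperoxide was read by Fe-XO absorbance ratio 573/405 nm.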
TDP1 cell CPT: DT40-hTDP1 cell growth loss with CPT. chicken DT40 Tdp1-/-;hTDP1 cells + 20 nM CPT, ATP luminescence, 48 h. Potency, µM (series often up to 46.2 µM), without a hit: top-dose activity change, negative = growth inhibition, usual class: inhibitors. 420,000 tested, 12% active; also: nearly all actives have a fitted effect of over 55% in size
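Chicken DT40 Tdp1-/- cells complemented with human TDP1, 400 cells/well, exposed to compounds plus 20 nM camptothecin for at least 48 h at 37 C; viability read as ATP content by CellTiter-Glo luminescence.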
ELG1 DNA repair: ELG1-dependent DNA repair inhibition; HEK293T ELG1-luciferase reporter, luminescence, 16 h; DNA damage induced by 5-fluorouridine; Potency, µM (series often up to 46.1 µM), for inactives: at the highest dose activity change, negative = inhibition, most hits filed as inhibitors; 330,000 tested, 2.3% active; also: nearly all actives have a fitted effect of over 55% in size
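Luminescence from the luciferase reporter, measured 30 min after ONE-Glo reagent at room temperature, was the read-out. Beforehand, 2,000 cells per well were exposed for 16 hr at 37 °C to 5-fluorouridine together with compound or vehicle.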
* hit, by the source's call; ? = inconclusive; nt = no result given; ! = a repeat was not active; [ ] = dose if it differs, or a comment. Calls follow the shape of the dose curve; as a rule, active = well fitted curve in the direction sought with a large enough effect; inconclusive = small, poorly fitted or top-dose-only effect, or another doubt; inactive = no such curve, though single readings can be large; an effect the other way counts as inactive or inconclusive. % is scaled to controls: 0 for no effect and ±100 for the full control effect; potency is read from the fitted curve at half-maximal effect.

SMILES	VP16 counter	DT40 TDP1 no CPT	RORgamma inh	ALOX12 inh	TDP1 cell CPT	ELG1 DNA repair
COc1cccc(-c2cc(=O)c3cc(NC(=O)c4cccnc4)ccc3[nH]2)c1	-1%	nt	11%	nt	nt	nt
O=C1CS/C(=N/N=C/c2ccccc2OS(=O)(=O)c2ccccc2)N1	13µM*	1µM*	?	-10%	1µM*	3%
Nc1[nH]c(N=NC(=O)c2ccc(Cl)cc2)c2ccccc12	?	-21%	5.6µM*	-2%	-10%	?
O=C(N/N=C/c1ccc(F)cc1)c1ccc(OCc2ccccc2)cc1	2%	11%	-21%	-5%	-3%	-26%
Cc1cc(Oc2ccccc2)nc(SCC(=O)Nc2ccc(Cl)c(Cl)c2)n1	-1%	18µM*	-5%	-14%	?	-33%
CC1(C(=O)Nc2ccccc2)Cc2c(-c3cccc(C(N)=O)c3)ccnc2O1 (configuration not stated)	nt	-21%	nt	12%	?	nt
COc1ccc2cc3cc(C(=O)N4CCN(Cc5ccc6c(c5)OCO6)CC4)oc3nc2c1	-5%	?	20%	-24%	?	23µM*
Cc1ccc(Cc2c[nH]c(=S)s2)cc1	?	?	?	35µM*	7%	-5%
COC(=O)c1c(-c2ccc(OC)cc2)sc2cc(OC)c(OC)cc12	nt	?	nt	8%	?	-10%
CCOC(=O)c1cc(-c2ccccc2)n(CCC(=O)NC2CCCCC2)c1C	nt	13µM*	nt	-11%	?	nt
O/N=C1\CCCCC1c1nccc2ccccc12 (configuration not stated)	nt	nt	nt	6%	nt	nt
Cc1ccc(S(=O)(=O)NCC(c2cccnc2)N2CCc3ccccc32)cc1 (configuration not stated)	1%	?	41%	-9%	?	-3%
CC(Sc1nnc(C2CC2)n1Cc1ccccc1)C(=O)Nc1ccnn1C(C)C (configuration not stated)	nt	nt	nt	33%	nt	nt
Nc1nc(N2CCN(C/C=C/c3ccccc3)CC2)nc2ccccc12	-7%	?	-41%	?	21µM*	-14%
C=CCN=c1scc(-c2ccccc2)n1/N=C/c1ccccn1	10µM*	1.3µM*	5µM*	?	1.8µM*	?
COC(=O)C1=C(C)N(Cc2ccccc2C(F)(F)F)C(=NCc2ccccc2C(F)(F)F)NC1c1cccc(F)c1 (configuration not stated)	nt	nt	nt	-6%	nt	nt
N/C(=N\OC(=O)c1ccc(Cl)cc1Cl)c1ccccn1	?	2%	7.1µM*	-16%	-23%	?
COc1cc(/C=C/c2ccnc3ccccc23)cc(OC)c1OC	nt	11µM*	nt	nt	11µM*	nt
CCCNc1c(NC(=O)c2ccc(Br)o2)c(=O)oc2ccccc12	nt	nt	nt	28%	nt	nt
Cc1ccc(NC(=O)CN(C)C2CCCCC2)cc1Br	-7%	18µM*	-13%	-4%	?	-17%
FC(F)(F)c1ccccc1-n1ccnc1	3%	16µM*!	-19%	-5%	?	19%
C=C(C(=O)c1ccccc1)C(C(=C)C(=O)c1ccccc1)c1ccc(OC)cc1	-8%	5.2µM*	26%	166%	10µM*	16µM*
COc1ccc(/C=N\NC(=O)c2ccccc2OC)cc1COc1c(F)c(F)c(F)c(F)c1F	-3%	-21%	28%	-4%	-5%	?
C(=N\N=C(c1ccccc1)c1ccccc1)/c1cn(-c2cccs2)nc1-c1ccccc1	nt	nt	nt	-10%	nt	nt
CCc1nc2c(OCc3ccc(F)c(F)c3)cccn2c1N(C)C(=O)c1ccc(C)cc1	nt	9.2µM*	nt	?	23µM*	nt
SMILES	VP16 counter	DT40 TDP1 no CPT	RORgamma inh	ALOX12 inh	TDP1 cell CPT	ELG1 DNA repair
Cc1ccc(-c2cnc(C3CC3)o2)cc1S(=O)(=O)Nc1ccccc1	-8%	4.6µM*	-26%	nt	4.6µM*	-20%
O=C(COC(=O)c1cccc(NS(=O)(=O)c2ccc(F)c(F)c2)c1)NC(=O)NC1CCCCC1	?	16µM*	12%	-8%	?	-7%
COCCc1nncn1C1CCN(C(=O)c2cccc(Br)c2)CC1	nt	nt	nt	18%	nt	nt
CCCCCCS(=O)(=O)CCO	nt	nt	nt	40%	nt	nt
Oc1cccc2c(N=Cc3ccc(F)c(F)c3)cccc12	nt	nt	nt	22µM*	nt	nt
CC(C)CS(=O)(=O)N[C@@H]1C[C@H](Cn2cc(CN(C)C)nn2)[C@@H](O)[C@H]1O	nt	nt	nt	-2%[176 µM]	nt	nt
Nc1ncncc1-c1ccc([N+](=O)[O-])cc1	1%	?	2%	-1%	16µM*	1%
CCC1(C)C(C#N)C(=O)NC(=O)C1C#N (configuration not stated)	nt	nt	nt	4%	nt	nt
COc1ccc(Br)cc1C(=O)Nc1cccc2ncccc12	-4%	?	-1%	-9%	-18%	1%
O=C(O)c1ccc(C=Nc2ccc(Br)cc2)cc1	nt	nt	nt	-1%	nt	nt
CCOc1ccc(-c2cc(C(=O)NCCc3ccc(OC)c(OC)c3)[nH]n2)cc1	nt	?	nt	7%	?	nt
Cc1ccc(-c2cc(C(=O)O)c3ccccc3n2)o1	nt	nt	nt	11µM*	nt	nt
Cc1ccc(NNC(=O)c2cc(C(C)(C)C)nn2Cc2ccccc2)cc1	18µM*	?	?	?	-18%	?
Cc1ccc(Oc2ccccc2NC(=O)CSCC(=O)Nc2cc(C)on2)cc1	nt	10µM*	nt	16%	8.2µM*	1%
CN1c2cc(C(=O)Nc3cccc(OC(F)(F)F)c3)ccc2C(=O)N2CCCC21 (configuration not stated)	nt	nt	nt	-21%	nt	nt
CCCCCCCC[N+](C)(C)CCCCCCCC	nt	1.5µM*	nt	nt	1.7µM*	nt
CCC(C)NC(=O)c1cnn(-c2cccc(F)c2)c1-n1cccc1 (configuration not stated)	nt	16µM*	nt	?	21µM*	nt
COc1ccc(N=c2nc(-c3ccccc3)n(-c3ccc(C)cc3)s2)cc1	nt	3.2µM*	nt	nt	4.5µM*	nt
Cc1ccc(S(=O)(=O)N2CC(C(=O)O)=CC[C@H]2c2ccc(Cl)cc2)cc1	nt	-16%	nt	-10%	2%	8%
COc1ccc(Cl)cc1NC(=O)C1CCN(S(=O)(=O)c2ccc3c(c2)CC(C)N3C(C)=O)CC1 (configuration not stated)	nt	21µM*	nt	-6%	16µM*	nt
C[C@@H]1CN([C@H](C)CO)C(=O)c2cccc(NC(=O)NC3CCCCC3)c2O[C@@H]1CN(C)C(=O)Nc1ccc(C(F)(F)F)cc1	nt	?	nt	nt	16µM*	-22%
Cc1ccc(C(C)NC(=O)C2CCCC2)c(C)c1 (configuration not stated)	-10%	1%	7%	9%	-9%	4%

Screens deposited in PubChem by National Center for Advancing Translational Sciences (NCATS).
